# ST2 inh – inhibitors of human ST2 (IL1RL1) binding to IL-33; Q01638; AlphaLISA ST2-Fc/biotin-IL-33 interaction, 1 h; inhibition, % for hits at 17 µM; 78,000 tested, 2.3% active; in the data active = inhibition above about 30%
# Target sequence (Q01638 whole entry, looked up): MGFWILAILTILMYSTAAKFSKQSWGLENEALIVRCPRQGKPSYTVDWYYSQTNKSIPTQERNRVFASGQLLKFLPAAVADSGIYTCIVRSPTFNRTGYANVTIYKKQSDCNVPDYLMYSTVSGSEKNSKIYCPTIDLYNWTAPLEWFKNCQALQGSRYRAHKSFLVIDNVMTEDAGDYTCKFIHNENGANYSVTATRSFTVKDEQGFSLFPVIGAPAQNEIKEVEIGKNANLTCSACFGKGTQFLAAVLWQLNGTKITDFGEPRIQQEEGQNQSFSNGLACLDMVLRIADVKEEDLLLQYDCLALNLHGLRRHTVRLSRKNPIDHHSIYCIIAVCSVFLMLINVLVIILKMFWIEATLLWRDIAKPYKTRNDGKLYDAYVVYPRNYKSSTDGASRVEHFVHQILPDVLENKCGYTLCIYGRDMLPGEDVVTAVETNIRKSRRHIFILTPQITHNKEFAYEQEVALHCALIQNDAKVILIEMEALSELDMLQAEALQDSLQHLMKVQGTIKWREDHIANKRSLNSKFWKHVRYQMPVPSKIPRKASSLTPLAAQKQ
# * hit, by the source's call; i = inactive; ! = not confirmed by another sample. The full list was thinned out, with hits kept by preference.
SMILES,ST2 inh
Cc1nn(C(=O)c2cccs2)c(C)c1Sc1ccc(Cl)cc1,i
O=C(Nc1c(C(=O)O)oc2ccccc12)c1ccccc1,i
CCOc1ccc(-c2csc(-c3cc4cccc(OC)c4oc3=O)n2)cc1,i
Cc1cc(Cl)ccc1N(CC(=O)Nc1ccc(C(N)=O)cc1)S(=O)(=O)c1ccccc1,i
COc1ccc(NC(=O)C(Cl)(Cl)Cl)c([N+](=O)[O-])c1,34.0%*
O=C(C1CC1)N1CCc2cc(Br)cc(S(=O)(=O)NCc3ccc4c(c3)OCO4)c21,32.0%*
CC(=O)c1ccc(N2CCN(C(=O)CCC3=NS(=O)(=O)c4ccccc4N3)CC2)cc1,i
CCCC1COCCN1C(=O)c1cc(=O)c2ccccc2o1 (centres undefined),40.0%*
CC(=O)Oc1ccc([C@H]2C(C#N)=C(N)OC3=C2C(=O)CC(C)(C)C3)cc1,i
CC12CC(c3ccccc3O1)N(C(=O)c1cccs1)C(=O)N2c1ccc(F)cc1 (centres undefined),i
O=C(c1ccc2c(c1)C1C=CCC1C(c1ccc(Cl)cc1)N2)N1CCOCC1 (centres undefined),63.0%*
Cn1c(=O)c2c(SCC(=O)N3CCCC3)nc(-c3cccs3)nc2n(C)c1=O,i
c1ccc(COc2ccc(CN3CCN(c4ncccn4)CC3)cc2)cc1,i
Cc1ccnc(SCCn2c(N3CCCCCC3)nc3c2c(=O)[nH]c(=O)n3C)n1,i
CC(=O)Nc1ccccc1/C=C/c1ccc2c(C)ccc(O)c2n1,i
COc1ccc(C(=O)NC[C@H]2O[C@@H](CO)[C@@H](O)[C@H]2N2CCN(c3ccccn3)CC2)cc1,i
Clc1ccc(C2CN(Cc3cc(-c4cccnc4)no3)CCO2)cc1 (centres undefined),i
COc1ccc(NCC(O)Cn2c(C)c(C)c3ccccc32)cc1 (centres undefined),32.0%*
COc1ccc(CC2(CCC(=O)N3CCN(C4CCCCC4)C(=O)C3)CCC(=O)N2)c2ccccc12 (centres undefined),i
COc1ccc(/C=C2\CCC/C(=C\c3ccc(OC)c(OC)c3)C2=O)cc1OC,30.0%*
Cn1c(=O)cc(SCC(=O)NC2CCCCCC2)c2ccccc21,i
N#C/C(=C\c1ccc(Cl)cc1)c1nc(C2CC2)cs1,66.0%*
Cc1cc(Br)ccc1OCC(=O)NCc1ccccn1,i
CNC(=O)c1ccc(-c2cc(NCCN(C)C)nc3[nH]ccc23)o1,i
COc1cccc(N2C(=O)NC(Cc3c[nH]c4ccccc34)C2=O)c1 (centres undefined),i
SMILES,ST2 inh
O=C(Nc1ccc(N2CCOCC2)cc1)c1cccc([N+](=O)[O-])c1,30.0%*
Cc1nnn(C23C[C@@H]4C[C@@H](CC(NC(=O)[C@H](N)CC(C)C)(C4)C2)C3)n1,i
O=C(c1ccccc1Br)N1CCCCC1CO (centres undefined),i
COc1cc([N+](=O)[O-])ccc1-c1ccc(/C=C2\C(=O)ON=C2c2ccccc2)o1,34.0%*
COc1ccc2nc3oc(C(=O)Nc4ccc5c(c4)OCCO5)cc3cc2c1,36.0%*
O=C(O)c1ccc(NC2=CC(=NS(=O)(=O)c3ccccc3)c3ccccc3C2=O)cc1,48.0%*
CC(=O)Cc1nsc(Nc2cccc(Cl)c2C)n1,i
Cc1cc(C)c(NC(=O)CN2CCN(Cc3ccccc3F)S2(=O)=O)c(C)c1,i
CCC1CN(C(=O)c2ccc3[nH]c(C)c(C)c3c2)CCN1 (centres undefined),i
COc1ccc(C(=O)OC(C)C(O)c2ccc(OC)cc2)cc1 (centres undefined),i
CC(=O)Nc1ccc(NC(=O)Nc2ccccc2)cc1,i
CCn1ccnc1CN(C)Cc1cn[nH]c1-c1cc2ccccc2o1,i
CCN(CC)C(=NS(=O)(=O)c1ccc(C)cc1)c1ccc(F)cc1,i
CC(C)OCCCNS(=O)(=O)c1ccc2c(c1)CCN2C(=O)C1CC1,i
CCN(CC)CCNC(=O)C1CCN(Cc2sccc2C)CC1,i
Cc1nc2ccccc2c(=O)[nH]1,i
COc1ccc(N(C(F)F)S(=O)(=O)c2ccc(C)cc2)cc1,i
COCc1c(C(=O)NCc2ccc3c(c2)CCCN3C)cnn1-c1ncc(C)c(-c2cccs2)n1,39.0%*
Cc1ccc2nc(C)c(C(=O)N(Cc3cnn(C)c3)CC(C)C)cc2c1,i
Cc1nn(-c2ccccc2)c(Cl)c1C(=O)Nc1ccc(Cl)cc1,i
COc1cc(OC2OC(COC3OCC(O)(CO)C3O)C(O)C(O)C2O)c2c(-c3ccc(O)c(O)c3)cc(=O)oc2c1 (centres undefined),33.0%*
CCC(C)N(Cc1ccncc1)C(=O)c1nn(C)c2ccccc12 (centres undefined),i
CN1CCN(C(=O)CN(c2ccccc2)S(=O)(=O)c2ccccc2[N+](=O)[O-])CC1,i
COc1cccc(C2N(c3nccs3)C(=O)C3CCCN32)c1OC (centres undefined),i
Cc1ccccc1C(=O)Nc1ccc([N+](=O)[O-])cc1,i
